Test results reported in PubChem BioAssay (NCATS).
Records with an inconclusive call do not appear. The source made the active and inactive calls. The call rests on the fitted dose curve; in most records, active means well fitted inhibition curve with a large enough effect; inconclusive means small, poorly fitted or top-dose-only effect; inactive means no such curve, though single readings can be large or run the other way.

experiment: BET inhibitor-based combinations targeting novel dependencies in MECOM-rearranged (r) AML: UCSD-AML1 cell line (AID 2202235); conditions: UCSD-AML1 AML cells viability, CellTiter-Glo, 48 h; series mostly up to 46 µM; viability (% of control): at the top concentration; further: nearly all actives have a fitted effect of over 40% in size;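 on viability (% of control): plate controls were DMSO vehicle wells for no effect and blank wells for full effect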
Description: Ecotropic viral insertion site 1 (EVI1) is located on chromosome 3q26.2 as part of the MECOM (MDS and EVI1 complex) locus. Under normal hematopoiesis, EVI1 is a regulator of hematopoietic stem cell maintenance and self-renewal and EVI1 levels decrease as the cells differentiate. In approximately 5-10% of de novo acute myeloid leukemia (AML) EVI1 is aberrantly expressed, including Chromosomal inv(3)(q21;q26.2) or t(3;3)(q21;q26.2) alterations (MECOM-r) that account for about 50% of AML with EVI1 overexpression 31. AMLs with high levels of EVI1 have a poor prognosis and an overall survival time averaging between 10-14 months. EVI1 overexpression confers resistance in leukemia cells, highlighting the need to develop new targeted therapies for EVI1 overexpressing AMLs. Here, we performed an unbiased chemical drug screening by evaluating the single agent activity of a collection of 2,480 oncology-focused, approved and investigational drugs (NCATS Mechanism Interrogation Plates, MIPE v5.0) against a panel of seven AML cell lines. These included four MECOM-r cell-lines (AML-191, AML-194, UCSD-AML1 and HNT-34) and three non-MECOM-r AMLs (MV4-11, OCI-AML3 and SET-2). Exploiting the mechanistic redundancy built in the library, we identified target-level sensitivities in MECOM-r AML cells and relative activity as compared to other AML subtypes.
A collection of 2480 mechanistically annotated dugs (MIPE v5.0) was used to screen four 3q26.2 rearranged AML cell lines and three non-3q26.2 rearranged AML cell lines. This library purposely exploits redundancy by including multiple inhibitors of key onco-targets, while simultaneously encompassing mechanistic diversity, targeting more than 800 distinct mechanisms of action. Briefly, cells were seeded in 5 uL of growth media using a Multidrop Combi dispenser into 1536 well white polystyrene tissue culture treated plates (Corning) at a density of 500cells/well. For each cell-line, for each of the 2480 drugs in MIPE v5.0 library, an 11-point dose curve was generated via a 1536 pin-tool. Plates were incubated for 48 hr at standard incubator conditions, covered by a stainless steel gasketed lid to prevent evaporation. Cell viability was determined by luminescence based, Cell Titer Glo assay (Promega). In detail, 3 uL of Cell Titer Glo were added to each well and plates were incubated at room temperature for 15 min with a stainless-steel lid in place. Luminescence readings were taken using a Viewlux (PerkinElmer) with a 2 s exposure time per plate. Compound dose-response curves were normalized to DMSO and empty well controls on each plate. Quantitative drug activity data from dose-response curves was determined utilizing area Under the Curve (AUC) and Z-transformed AUC (Z-AUC, a mean-centering transformation applied to each individual cell-line screened).
Potency means the concentration at half of the fitted maximal effect.

| Compound | Potency | viability (% of control) |
| --- | --- | --- |
| Cc1[nH]ncc1-c1cc2nc([C@@H]3CC4CCN3CC4)[nH]c(=O)c2s1 | 9340 nM (active) |  |
| O=C(O)C(=O)c1cn(Cc2ccccc2)c2ccc(-c3ccc(OC(F)(F)F)cc3)cc12 |  | 113% (inactive) |
| O=C(Oc1ccc([N+](=O)[O-])cc1)N1CCN(Cc2cccc(Oc3ccccc3)c2)CC1 |  | 103% (inactive) |
| C#CCN(C)[C@H](C)Cc1ccccc1 |  | 106% (inactive) |
| CN1C(=O)COc2c(C(=O)NC3CN4CCC3CC4)cc(Cl)cc21 (stereo not given) |  | 105% (inactive) |
| CC1(C)C(=O)N(c2ccc(C#N)c(C(F)(F)F)c2)C(=S)N1Cc1ccc(-c2cn[nH]n2)cc1 |  | 114% (inactive) |
| CC[C@@]1(O)C(=O)OCc2c1cc1n(c2=O)Cc2cc3ccccc3nc2-1 | 10.5 nM (active) |  |
| CCCCCC[C@H]1C(=O)O[C@H](C)[C@H](NC(=O)c2cccc(NC=O)c2O)C(=O)O[C@@H](C)[C@@H]1OC(=O)CC(C)C |  | 105% (inactive) |
| C=C1C[C@@H]2[C@H](CC[C@]3(C)C(=O)CC[C@@H]23)[C@@]2(C)C=CC(=O)C=C12 |  | 86.7% (inactive) |
| CCN1CCN(C(=O)Cc2ccc(Nc3ncc(F)c(Nc4ccc(C(=O)Nc5ccccc5Cl)cc4)n3)cc2)CC1 | 3720 nM (active) |  |
| COc1cc([C@@H]2c3cc4c(cc3[C@@H](O)C3COC(=O)C32)OCO4)cc(OC)c1O (stereo not given in full) | 332 nM (active) |  |
| CC(=O)OC[C@H]1O[C@@H]([S-])[C@H](OC(C)=O)[C@@H](OC(C)=O)[C@@H]1OC(C)=O.CC[PH+](CC)CC.[Au] | 934 nM (active) |  |
| O=P1(NCCCl)OCCCN1CCCl (stereo not given) |  | 107% (inactive) |
| COc1ccc(C(=O)N2CCCC2=O)cc1 |  | 105% (inactive) |
| C[C@]12CC[C@@H]3c4ccc(OC(=O)N(CCCl)CCCl)cc4CC[C@H]3[C@@H]1CC[C@@H]2OP(=O)(O)O |  | 104% (inactive) |
| O=P1(N(CCCl)CCCl)NCCCO1 (stereo not given) |  | 106% (inactive) |
| C[C@H]1CCC/C=C/C2C[C@H](O)C[C@H]2[C@H](O)/C=C/C(=O)O1 (stereo not given in full) | 209 nM (active) |  |
| CNCC(O)c1ccc(O)cc1 (stereo not given) |  | 105% (inactive) |
| COc1ccc(N(C(=O)Oc2c(C)cccc2C)c2ccnc(Nc3ccc(N4CCN(C)CC4)cc3)n2)c(OC)c1 |  | 91.9% (inactive) |
| CCN(CC)C(=O)c1ccc(C2=CC3(CCNCC3)Oc3cccc(O)c32)cc1 |  | 107% (inactive) |

| Compound | Potency | viability (% of control) |
| --- | --- | --- |
| CC(=O)N1N=C(c2ccc(N)cc2)c2cc3c(cc2C[C@H]1C)OCO3 |  | 105% (inactive) |
| COC1(CS(=O)c2ccccc2)CCN(CCc2c[nH]c3ccc(F)cc23)CC1 (stereo not given) |  | 105% (inactive) |
| CC[C@@H](C(N)=O)N1CCCC1=O |  | 102% (inactive) |
| CO/C1=C/C(C)=C\[C@@H](C)[C@@H](O)[C@@H](C)C/C(C)=C\C=C/[C@H](OC)[C@@H]([C@@H](C)[C@@H](O)[C@H](C)[C@@]2(O)C[C@@H](O)[C@H](C)[C@@H](C(C)C)O2)OC1=O |  | 112% [at 15.6 µM] (inactive) |
| Cn1c(COP(=O)(NCCBr)NCCBr)cnc1[N+](=O)[O-] |  | 104% (inactive) |
| C[C@]12COC(=O)C[C@@H]1CC[C@@H]1[C@@H]2CC[C@@]2(C)[C@H]1CC[C@]2(C)O |  | 107% (inactive) |
| COC(=O)[C@@H](N)CCCN=C(N)N[N+](=O)[O-] |  | 92.2% (inactive) |
| Cc1c(C(=O)Nc2cccc(C(F)(F)F)c2)cc(-c2ccccc2)n1CCCN1CCOCC1 |  | 79.1% (inactive) |
| C/C1=C/C[C@@H](/C(C)=C/c2csc(C)n2)OC(=O)C[C@H](O)C(C)(C)C(=O)[C@H](C)[C@@H](O)[C@@H](C)CCC1 | 118 nM (active) |  |
| C[C@@]12OC(=O)[C@]1([C@@H](O)[C@@H]1C=CCCC1)NC(=O)[C@@H]2CCCl | 33.2 nM (active) |  |
| Cn1c(CCCC(=O)O)nc2cc(N(CCCl)CCCl)ccc21 | 18600 nM (active) |  |
| C#C[C@]1(O)C=C[C@H]2[C@@H]3CCC4=CC(=O)CC[C@@H]4[C@H]3CC[C@@]21CC |  | 97.6% (inactive) |
| O=C(NCC1CCOCC1)c1cnc(Nc2ccc(Cl)cc2Cl)nc1C(F)(F)F |  | 97.9% (inactive) |
| O=c1[nH]c2ccccc2n1CCCN1CCC(n2c(=O)[nH]c3cc(Cl)ccc32)CC1 |  | 119% (inactive) |
| CC(=O)c1c(O)c(C)c(O)c(Cc2c(O)c3c(c(C(=O)/C=C/c4ccccc4)c2O)OC(C)(C)C=C3)c1O | 4170 nM (active) |  |
| CC(O)(CS(=O)(=O)c1ccc(F)cc1)C(=O)Nc1ccc(C#N)c(C(F)(F)F)c1 (stereo not given) |  | 108% (inactive) |
| O=C1C=CC[C@@H]2[C@H]3CCCN4CCC[C@@H](CN12)[C@@H]34 |  | 101% (inactive) |
| Fc1ccc(C(OCCN2CCN(CCCc3ccccc3)CC2)c2ccc(F)cc2)cc1 | 26300 nM (active) |  |
| CC1(C)CC(O)CC(C)(C)N1O |  | 112% (inactive) |
| COC12C(COC(N)=O)C3=C(C(=O)C(C)=C(N)C3=O)N1CC1C2N1C (stereo not given) |  | 110% (inactive) |
